MARV entry inh – blocks Marburg virus binding to or entry into cells | Potency, µM (highest dose often 37.8 µM), without a hit: top-dose activity change, negative = inhibition, actives largely listed as inhibitors | hit rate 1.8% among 300,000 | Marburg virus pseudotyped entry inhibition, cell reporter; calls by dose curve; tested in HEK293 cells; note: potency is the fitted concentration of half-maximal effect
FMDV antiviral – blocks foot and mouth disease virus. Potency, µM (doses to about 57.9 µM), for inactives: top-dose activity change, negative = inhibition, hits mostly inhibitors. hit rate 1.2% among 410,000. FMDV antiviral cell-based qHTS; calls by dose curve; tested in HEK293T cells; note: read-out not given here; potency is the fitted concentration of half-maximal effect; nearly all actives have a fitted effect of over 45% in size
VACV Venus inh – inhibitors of vaccinia virus (Venus reporter); Vaccinia virus Venus reporter expression, fluorescence; Potency, µM (highest dose often 36.5 µM), for the others: top-dose activity change, negative = inhibition, usual class: inhibitors; hit rate 0.46% among 330,000; AID 720580; calls by dose curve; tested in A549 cells; note: potency is the fitted concentration of half-maximal effect; nearly all actives have a fitted effect of over 30% in size
Lassa entry inh – Lassa virus entry inhibition; Lassa virus pseudotype entry inhibition, cell reporter; Potency, µM (titrated, usually from 37.9 µM), for the others: top-dose activity change, negative = inhibition, actives largely listed as inhibitors; hit rate 1.2% among 300,000; AID 540256; calls by dose curve; tested in HEK293 cells; note: potency is the fitted concentration of half-maximal effect; nearly all actives have a fitted effect of over 50% in size
HCMV inh – human cytomegalovirus inhibition; activity change, negative = inhibition, % at 57.5 µM; HFF cells, HCMV-luciferase reporter, 72 h; stronger effect = lower value; hit rate 4.5% among 410,000; in the data active = activity change below about -60%; inconclusive = no clear call, values can overlap the other calls; inactive = above about -39%
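Two-dose cell screen: HFF monolayers treated with compounds and infected with luciferase-expressing HCMV at 1 PFU/cell, 72 h at 37C, then lysed for luciferase measurement.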
Vaccinia mCherry – vaccinia inhibition (mCherry reporter); Vaccinia virus mCherry reporter infection, fluorescence; Potency, µM (top dose mostly 36.5 µM), for the others: top-dose activity change, negative = inhibition, hits mostly inhibitors; hit rate 0.63% among 310,000; AID 720579; calls by dose curve; tested in A549 cells; note: potency is the fitted concentration of half-maximal effect; nearly all actives have a fitted effect of over 35% in size
* hit, by the source's call; i = inactive; ? = inconclusive; . = no result given; + = active, no number; [ ] = remark or other dose. The list is not random: actives were taken first. Their share in the collection is about 6.5%. % is set by controls: 0 for no effect and ±100 for the full control effect.

SMILES	MARV entry inh	FMDV antiviral	VACV Venus inh	Lassa entry inh	HCMV inh	Vaccinia mCherry
CC(=O)Nc1ccc(S(=O)(=O)N(Cc2ccccc2)Cc2ccccc2)cc1	.	11%	-8%	?	-61*	-7%
COC(=O)C1=C(N)Oc2cc(C)[nH]c(=O)c2[C@@H]1c1ccncc1	3%	.	.	.	.	.
Nc1cc(-c2ccc(Br)cc2)nn1S(=O)(=O)c1ccccc1	-1%	?	-13%	1%	?	-14%
Cc1ccccc1-c1nc(CS(=O)(=O)CC(=O)N2CCN(c3ccccc3)CC2)c(C)o1	-14%[46.1 µM]	?	-18%	-22%[46.1 µM]	-29	-21%
O=C(Cn1ncc(Cl)c(Cl)c1=O)N1CCN(S(=O)(=O)c2ccc3ccccc3c2)CC1	1.8µM*	28µM*	?	?	-86*	?
CC(C)C[C@@H]1NC(=O)[C@H](C(C)C)NC(=O)c2cc([N+](=O)[O-])cc(I)c2NCC[C@@H](C(N)=O)NC1=O	-7%	-27%	-4%	2%	.	0%
Brc1ccc(N/N=C(/N=Nc2nn[nH]n2)c2ccccc2)cc1	.	-23%	13µM*	.	-100*	?
Cc1ccc(C)c(Nc2nnc(-c3ccc(C)c(S(=O)(=O)NCC4CCCO4)c3)c3ccccc23)c1 (stereo not given)	?	1%	-14%	-16%[46.1 µM]	-104*	-12%
Cc1ccc(N=Nc2ccc(O)c3ncccc23)cc1	?	-19%	?	?	-96*	13µM*
COc1ccc(Cl)cc1NC(=O)Cn1nnc(C(=O)NCc2ccc3c(c2)OCO3)c1N	-2%[46.1 µM]	-9%	-14%[7.34 µM]	-11%[46.1 µM]	-33	?
Cc1cc(NC(=O)c2c(F)cccc2Cl)n(-c2nc3ccccc3[nH]2)n1	?	0%	?	?	?	-22%[1.46 µM]
CN(C)c1ccc(NC(=O)CSc2nc(N)c(C(=O)Nc3ccc(N(C)C)cc3)s2)cc1	?	?	4µM*	?	?	4µM*
COCc1c(C(=O)NC2CCOC(C)(C)C2)cnn1-c1nccc(-c2cccs2)n1 (stereo not given)	.	31%	5%	.	.	-5%
CCOC(=O)C1(c2ccccc2)CCN(CCC(C#N)(c2ccccc2)c2ccccc2)CC1	.	?	-17%	.	-86*	-5%
CCNC(=O)C1(C)CCN(Cc2cccc3ccccc23)C1 (stereo not given)	.	.	.	.	-6	.
Oc1ccc(Cl)cc1CN1CCOc2c(O)cc(-c3nc4ccccc4s3)cc2C1	.	-17%	-10%	.	.	-24%
CC(=O)c1c(C(C)=O)c(C)n(-c2cccc([N+](=O)[O-])c2)c1C	32%	-14%	-26%	20%	-15	i
Cc1cc(Br)ccc1NC(=O)CN(C)C(=O)C1CCN(c2ncnc3sc(C)c(C)c23)CC1	?	?	?	?	-83*	?
COc1ccc(CN2C[C@]3(CO)OC(CO)C[C@H]3[S+]2(=O)[O-])cc1 (stereo not given in full)	.	.	.	5%[46.1 µM]	.	.
CC(C)(C)NC(=O)COC(=O)CNC(=O)C1CCCCC1	.	.	-9%	.	.	39%
CN=c1scc(C)n1/N=C/c1ccc(O)cc1	?	29%	-14%	?	82	.
CCCCC(=O)Nc1nc(C)c(C(C)=O)s1	.	28%	-11%	.	162	-9%
CC1CCN(c2c(NCc3ccc(C(=O)N4CCc5ccccc54)cc3)c(=O)c2=O)CC1	4%	17%	-28%	.	-84*	-24%
N#C/C(C(=O)NCc1ccccc1)=C1\S[C@H](CCO)C(=O)N1c1ccccc1	-5%[46.1 µM]	.	.	.	.	.
Cc1ccc(Nc2c(-c3ccc(C)s3)nc3cccc(C)n23)cc1	.	.	-13%	.	.	-23%
SMILES	MARV entry inh	FMDV antiviral	VACV Venus inh	Lassa entry inh	HCMV inh	Vaccinia mCherry
CC(=O)ON(C(C)=O)c1ccc(/C=C2\C=Cc3ccccc32)cc1	.	.	-6%	.	.	-13%
Cc1ccccc1[C@@H](OCCN(C)C)c1ccccc1	-36%	.	.	.	.	.
Cc1cnc(-n2ncc(C(=O)NCc3ccncc3)c2C2CC2)nc1-c1cccs1	.	-29%	-28%	.	.	?
COc1ccc(NC(=O)c2oc3ccccc3c2NC(=O)C2CCCO2)cc1OC (stereo not given)	?	20%	-18%	?	?	-29%
CC1(C)CC[C@]2(C(=O)O)CC[C@]3(C)C(=CC[C@@H]4[C@@]5(C)CC[C@H](O[C@@H]6O[C@H](C(=O)O)[C@@H](O)[C@H](O[C@@H]7OC[C@H](O)[C@H](O)[C@H]7O)[C@H]6O)C(C)(C)[C@@H]5CC[C@]43C)[C@@H]2C1	.	-66%	7.9µM*	.	-100*	?
Cc1sc2ncnc(NCC3COc4ccccc4O3)c2c1C (stereo not given)	-27%	?	-23%	-30%	-79*	-9%
CC(C)c1cccc(-c2csc(C(O)c3ccc(F)c(F)c3)n2)c1 (stereo not given)	.	4%	-10%	.	-70*	i
COc1ccc(OC)c(C(=O)CCCC(=O)c2cc(OC)ccc2OC)c1	.	-2%	.	.	-61*	.
COc1cccc(/C=N/NC(=O)CNC(=O)C(c2ccccc2)c2ccccc2)c1O	?	39%	?	10µM*	17	3.5µM*
Cc1ccc(F)cc1NC(=O)CSc1nc(-c2cccs2)cc(C(F)(F)F)n1	4%[46.1 µM]	-22%	-21%	4%[46.1 µM]	-76*	-18%
Oc1ccc(/C=N/Nc2cccc3cccnc23)c(O)c1	?	.	-23%	?	-22	?
Cc1ccc(SCCNC(=O)c2ccc(C)c(S(=O)(=O)Nc3cccc(C)c3)c2)cc1	?	.	-10%	?	-70*	-5%
CC(C)CCNC(=O)c1cc(C(=O)c2cc(Br)ccc2O)cn(CCC(C)C)c1=O	-19%[46.1 µM]	?	16%	2%	-73*	i
COc1ccccc1-c1ccnc(-n2ncc(C(=O)N(C)C(C)c3ccon3)c2C2CC2)n1 (stereo not given)	.	47%	2%	.	.	-10%
Nc1nc(N)c2cc(S(=O)(=O)c3ccc4ccccc4c3)ccc2n1	.	-17%	?	.	-82*	?
CCOc1ccc(CCNC(=O)CCc2c(C)nc3cc(-c4ccccc4OC)nn3c2C)cc1	?	0%	-7%[7.34 µM]	?	-24	-5%[7.34 µM]
Cc1cccn2c(=O)c3cc(C(=O)NCCN4CCOCC4)c(=N)n(Cc4ccc(F)cc4)c3nc12	?	-3%	-14%	5.6µM*	-100*	-4%
Cc1ccc(-c2cn(-c3ccc(OC(F)F)cc3)c3[n+]2CCCCC3)cc1	-27%	-6%	-16%	?	-89*	-4%
O=C(C[N+]1(CCO)CCOCC1)c1ccc2ccccc2c1	.	.	-10%	.	.	33%
CCN(Cc1ccc2c(c1)OCO2)C(=O)CSc1ncnc2sccc12	.	-6%	.	.	-3	.
Cc1c(C(C)C)c(=O)n(-c2ccc(S(=O)(=O)NCc3ccccc3)cc2)n1C	?	?	-12%	2µM*	-85*	-20%
CCOCCCNC(=O)c1cc2c(=O)[nH]c3ccccc3c2s1	2%[46.1 µM]	34%	-3%	0%[46.1 µM]	-9	-9%
O=C(/C=C/c1cccc([N+](=O)[O-])c1)NC(=S)Nc1ccc(CN2CCOCC2)cc1	3%	?	-17%	?	-72*	-4%
CC(=NCc1ccc(F)cc1)c1c(O)n(C)c(=O)n(C)c1=O	0.33µM*	-26%	.	-5%	-25	.
O=C(NCCc1ccc(Cl)cc1)c1ccc(CS(=O)Cc2cccc(Cl)c2)o1 (stereo not given)	.	?	-15%	-8%[46.1 µM]	-64*	i

Source: PubChem BioAssay (National Center for Advancing Translational Sciences (NCATS))
